In PubChem BioAssay (Tox21):
Several values for one entry are separate records, joined by “and”; a condition that tells them apart may be missing. Equal values may be shown once. Records with an inconclusive call do not appear. Entries that show only a call come without a potency. The source holds several records for some structures; these can differ, active in one and inactive in another. Activity calls are given as the source filed them. Unless noted, calls follow the shape of the full dose curve.

Test system: not listed separately
Assay: qHTS assay to identify small molecule antagonists of the estrogen receptor alpha (ER-alpha) signaling pathway - cell viability counter screen (AID 743074);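 also: HEK293 cells carrying ER-alpha-UAS-bla reporter stimulated with 17beta-estradiol; nearly all actives have a fitted effect of over 45% in size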
Conditions: ERalpha-bla HEK293 viability, CellTiter-Glo luminescence, 18 h; series mostly up to 69.4 µM

Row | Compound | outcome
1 | C=CCOC(=O)CC(C)C | inactive
2 | Cc1c(N(C)C)c(=O)n(-c2ccccc2)n1C | inactive
3 | Cc1cccc(Nc2cc(Cl)nc(SCC(=O)O)n2)c1C | inactive
4 | NC(=O)N/N=C/c1ccc([N+](=O)[O-])o1 | inactive
5 | COc1cc2c(c(OC)c1OC)-c1ccc(OC)c(=O)cc1[C@@H](NC(C)=O)CC2 | inactive
6 | NC(=O)N1c2ccccc2C=Cc2ccccc21 | inactive
7 | COc1ccccc1O | inactive
8 | C=C(C)OC(C)=O | inactive
9 | COC1=CC(=O)C[C@@H](C)[C@]12Oc1c(Cl)c(OC)cc(OC)c1C2=O | inactive
10 | O=C(O)CN(CC(=O)O)CC(=O)O | inactive
11 | CCCCCCCCOc1ccc(C(=O)c2ccccc2)c(O)c1 | inactive
12 | COc1cc(O)c(C(=O)c2ccccc2)cc1S(=O)(=O)O | inactive
13 | Cc1cnc(NC(=O)C2=C(O)c3ccccc3S(=O)(=O)N2C)s1 | inactive
14 | c1ccc2[nH]c(-c3cscn3)nc2c1 | inactive
15 | CCn1cc(C(=O)O)c(=O)c2ccc(C)nc21 | inactive
16 | COCC(C)N (stereo not given) | inactive
17 | CC(=O)CCC(C)C | inactive
18 | CCCCOCCOCCOC(C)=O | inactive
19 | N[C@@H](Cc1c[nH]c2ccc(O)cc12)C(=O)O | inactive
20 | CC(=O)OC/C=C(C)/C=C/C=C(C)/C=C/C1=C(C)CCCC1(C)C | inactive
21 | CC1=NN(c2ccccc2)C(=O)C1 | inactive
22 | CCCCOC(=O)CCCCCCCCC(=O)OCCCC | inactive
23 | CC(=O)/C=C/C1=C(C)CCCC1(C)C | inactive
24 | Cc1ccc(O)c(-n2nc3ccccc3n2)c1 | inactive
25 | O=C(O)CCCCC1CCSS1 (stereo not given) | inactive
26 | OC[C@@H](O)[C@@H](O)[C@H](O)[C@H](O)CO | inactive
27 | CC(C)(C)NCC(O)c1ccc(O)c(CO)c1 (stereo not given) | inactive
28 | CC(C)(C)CC(C)(C)c1ccc(O)c(-n2nc3ccccc3n2)c1 | inactive
29 | CN(C)C=O | inactive
30 | CC1(C)O[C@@H]2[C@@H](CO[C@@]3(COS(N)(=O)=O)OC(C)(C)O[C@@H]23)O1 | inactive

Target: Estrogen receptor (Homo sapiens) (UniProt P03372)
Sequence (P03372 whole entry, looked up): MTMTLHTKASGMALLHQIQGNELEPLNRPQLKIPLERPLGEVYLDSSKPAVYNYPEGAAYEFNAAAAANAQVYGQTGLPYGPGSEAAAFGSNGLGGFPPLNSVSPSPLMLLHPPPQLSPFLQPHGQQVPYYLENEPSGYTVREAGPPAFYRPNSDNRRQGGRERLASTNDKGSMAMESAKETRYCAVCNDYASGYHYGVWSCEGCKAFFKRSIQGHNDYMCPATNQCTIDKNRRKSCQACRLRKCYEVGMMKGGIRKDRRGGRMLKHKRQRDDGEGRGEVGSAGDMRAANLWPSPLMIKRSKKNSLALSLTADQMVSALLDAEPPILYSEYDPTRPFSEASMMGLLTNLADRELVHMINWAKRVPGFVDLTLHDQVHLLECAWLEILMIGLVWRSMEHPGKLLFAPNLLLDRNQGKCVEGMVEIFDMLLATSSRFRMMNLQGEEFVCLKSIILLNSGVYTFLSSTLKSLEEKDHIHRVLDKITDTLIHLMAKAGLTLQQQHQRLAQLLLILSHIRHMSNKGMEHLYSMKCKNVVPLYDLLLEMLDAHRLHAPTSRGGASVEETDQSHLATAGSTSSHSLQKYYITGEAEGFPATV
Assay: qHTS assay to identify small molecule agonists of the estrogen receptor alpha (ER-alpha) signaling pathway (AID 743075);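 also: HEK293 GripTite cells with ER-alpha and UAS-driven beta-lactamase reporter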; also: potency is read from the fitted curve at half-maximal effect
Conditions: HEK293 ER-alpha-UAS-bla, beta-lactamase FRET ratio, 18 h; series mostly up to 70.1 µM

Row | Compound | Potency
31 | C=CCOC(=O)CC(C)C | inactive
32 | Cc1c(N(C)C)c(=O)n(-c2ccccc2)n1C | inactive
33 | Cc1cccc(Nc2cc(Cl)nc(SCC(=O)O)n2)c1C | inactive
34 | NC(=O)N/N=C/c1ccc([N+](=O)[O-])o1 | inactive
35 | COc1cc2c(c(OC)c1OC)-c1ccc(OC)c(=O)cc1[C@@H](NC(C)=O)CC2 | inactive
36 | NC(=O)N1c2ccccc2C=Cc2ccccc21 | inactive
37 | COc1ccccc1O | inactive
38 | C=C(C)OC(C)=O | inactive
39 | COC1=CC(=O)C[C@@H](C)[C@]12Oc1c(Cl)c(OC)cc(OC)c1C2=O | inactive
40 | O=C(O)CN(CC(=O)O)CC(=O)O | inactive
41 | CCCCCCCCOc1ccc(C(=O)c2ccccc2)c(O)c1 | inactive
42 | COc1cc(O)c(C(=O)c2ccccc2)cc1S(=O)(=O)O | inactive
43 | Cc1cnc(NC(=O)C2=C(O)c3ccccc3S(=O)(=O)N2C)s1 | inactive
44 | c1ccc2[nH]c(-c3cscn3)nc2c1 | inactive
45 | CCn1cc(C(=O)O)c(=O)c2ccc(C)nc21 | inactive
46 | COCC(C)N (stereo not given) | inactive
47 | CC(=O)CCC(C)C | inactive
48 | CCCCOCCOCCOC(C)=O | inactive
49 | N[C@@H](Cc1c[nH]c2ccc(O)cc12)C(=O)O | inactive
50 | CC(=O)OC/C=C(C)/C=C/C=C(C)/C=C/C1=C(C)CCCC1(C)C | inactive and 33.8 µM [activator] (active)
51 | CC1=NN(c2ccccc2)C(=O)C1 | inactive
52 | CCCCOC(=O)CCCCCCCCC(=O)OCCCC | inactive
53 | CC(=O)/C=C/C1=C(C)CCCC1(C)C | inactive
54 | Cc1ccc(O)c(-n2nc3ccccc3n2)c1 | inactive and 11 µM [activator] (active)
55 | O=C(O)CCCCC1CCSS1 (stereo not given) | inactive
56 | OC[C@@H](O)[C@@H](O)[C@H](O)[C@H](O)CO | inactive
57 | CC(C)(C)NCC(O)c1ccc(O)c(CO)c1 (stereo not given) | inactive
58 | CC(C)(C)CC(C)(C)c1ccc(O)c(-n2nc3ccccc3n2)c1 | inactive
59 | CN(C)C=O | inactive
60 | CC1(C)O[C@@H]2[C@@H](CO[C@@]3(COS(N)(=O)=O)OC(C)(C)O[C@@H]23)O1 | inactive

Target: Estrogen receptor (Homo sapiens) (UniProt P03372)
Assay: qHTS assay to identify small molecule agonists of the estrogen receptor alpha (ER-alpha) signaling pathway using the BG1 cell line (AID 743079; active = well fitted activation curve with a large enough effect in the repeat runs; also: nearly all actives have a fitted effect of over 20% in size; also: potency is read from the fitted curve at half-maximal effect)
Conditions: BG1Luc4E2 cells, ERE-luciferase agonist, 22 h; series mostly up to 70.3 µM

Row | Compound | Potency
61 | C=CCOC(=O)CC(C)C | inactive
62 | Cc1c(N(C)C)c(=O)n(-c2ccccc2)n1C | inactive
63 | Cc1cccc(Nc2cc(Cl)nc(SCC(=O)O)n2)c1C | inactive
64 | NC(=O)N/N=C/c1ccc([N+](=O)[O-])o1 | inactive
65 | COc1cc2c(c(OC)c1OC)-c1ccc(OC)c(=O)cc1[C@@H](NC(C)=O)CC2 | inactive
66 | NC(=O)N1c2ccccc2C=Cc2ccccc21 | inactive
67 | COc1ccccc1O | inactive
68 | C=C(C)OC(C)=O | inactive
69 | COC1=CC(=O)C[C@@H](C)[C@]12Oc1c(Cl)c(OC)cc(OC)c1C2=O | inactive
70 | O=C(O)CN(CC(=O)O)CC(=O)O | inactive
71 | CCCCCCCCOc1ccc(C(=O)c2ccccc2)c(O)c1 | inactive
72 | COc1cc(O)c(C(=O)c2ccccc2)cc1S(=O)(=O)O | inactive
73 | Cc1cnc(NC(=O)C2=C(O)c3ccccc3S(=O)(=O)N2C)s1 | inactive and 21.1 µM (active)
74 | c1ccc2[nH]c(-c3cscn3)nc2c1 | 16.8 µM (active) and 24.5 µM (active) and 9.69 µM (active)
75 | CCn1cc(C(=O)O)c(=O)c2ccc(C)nc21 | inactive
76 | COCC(C)N (stereo not given) | inactive
77 | CC(=O)CCC(C)C | inactive
78 | CCCCOCCOCCOC(C)=O | inactive
79 | N[C@@H](Cc1c[nH]c2ccc(O)cc12)C(=O)O | inactive
80 | CC(=O)OC/C=C(C)/C=C/C=C(C)/C=C/C1=C(C)CCCC1(C)C | inactive
81 | CC1=NN(c2ccccc2)C(=O)C1 | inactive
82 | CCCCOC(=O)CCCCCCCCC(=O)OCCCC | inactive
83 | CC(=O)/C=C/C1=C(C)CCCC1(C)C | inactive
84 | Cc1ccc(O)c(-n2nc3ccccc3n2)c1 | 5.96 µM (active) and 17.1 µM (active) and 3.86 µM (active)
85 | O=C(O)CCCCC1CCSS1 (stereo not given) | inactive
86 | OC[C@@H](O)[C@@H](O)[C@H](O)[C@H](O)CO | inactive
87 | CC(C)(C)NCC(O)c1ccc(O)c(CO)c1 (stereo not given) | inactive
88 | CC(C)(C)CC(C)(C)c1ccc(O)c(-n2nc3ccccc3n2)c1 | inactive
89 | CN(C)C=O | inactive
90 | CC1(C)O[C@@H]2[C@@H](CO[C@@]3(COS(N)(=O)=O)OC(C)(C)O[C@@H]23)O1 | inactive
